The panel holds about 79,000 compounds, 15% with a hit somewhere; the sample as a whole holds those more often. The source made the active and inactive calls. Rule as the data show it: active = growth inhibition above about 70%; inactive = the rest.
Columns and labels:
[1] = NCI Yeast Anticancer Drug Screen. Data for the rad50 strain (AID 155);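 also: 0% = growth of vehicle-only cultures of the same strain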; conditions: S. cerevisiae rad50 strain growth inhibition; at 50.0 µM; active compounds read high
Summary of the method: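 Growth of the mutant yeast was measured after compound exposure and referenced to vehicle-treated cultures.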

[2] = NCI Yeast Anticancer Drug Screen. Data for the mec2-1 strain (AID 157); conditions: S. cerevisiae mec2-1 strain, at 50.0 µM, active compounds read high
Summary of the method: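 Using mec2-1 yeast: add compound, measure growth, express inhibition versus vehicle-treated cultures.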

[3] = NCI Yeast Anticancer Drug Screen. Data for the sgs1 mgt1 strain (AID 161);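 also: 0% = growth of cultures given vehicle only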; conditions: S. cerevisiae sgs1 mgt1 strain, at 50.0 µM, active compounds read high
Summary of the method: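 Percent growth inhibition was derived by comparing compound-exposed mutant yeast with vehicle-exposed cultures. The strain carries alterations in DNA damage repair.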

[4] = NCI Yeast Anticancer Drug Screen. Data for the cln2 rad14 strain (AID 165);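 also: 0% = growth equal to vehicle treated cultures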; conditions: S. cerevisiae cln2 rad14 strain, at 50.0 µM, active compounds read high
Summary of the method: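 Yeast strain cln2 rad14, bearing defects in cell cycle control and DNA repair, serves as the test system; values reflect growth inhibition compared with vehicle.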

[5] = NCI Yeast Anticancer Drug Screen. Data for the bub3 strain (AID 167); conditions: S. cerevisiae bub3 mutant strain, at 50.0 µM, active compounds read high
Summary of the method: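 Whole-cell yeast assay. The mutant strain was incubated with compounds, and growth inhibition was determined by comparison with vehicle-treated cells.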

[6] = NCI Yeast Anticancer Drug Screen. Data for the mlh1 rad18 strain (AID 175); conditions: S. cerevisiae mlh1 rad18 strain growth inhibition; at 50.0 µM; active compounds read high
Summary of the method: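 Steps: expose repair-defective yeast to compound; measure growth; express inhibition against vehicle-treated controls.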

Measured: growth inhibition

Cc1ccc(S(=O)(=O)N2CCN(S(=O)(=O)c3ccc(C)cc3)COC2)cc1
inactive: [1] -1.1% | [2] -0.4% | [3] -5.15% | [4] -3.85% | [5] -1.6% | [6] -9.85%

CC1(C)C2CCC(=O)C1CC2 (stereo unspecified)
inactive: [1] 6.75% | [2] 14.2% | [3] -22.6% | [4] 12.7% | [5] -37.4% | [6] -43.5%

NCCNC(c1ccccc1)C(O)c1ccccc1 (stereo unspecified)
inactive: [1] -8.7% | [2] -0.7% | [3] -1.25% | [4] -33.9% | [5] -41.2% | [6] -4.25%

NC1C2C=CC(C2)C1C(=O)O (stereo unspecified)
inactive: [1] -0.65% | [2] -0.25% | [3] -50.4% | [4] 4% | [5] -26.6% | [6] -17.3%

CCC(C)N1C(=O)c2ccccc2C1=O (stereo unspecified)
inactive: [1] 33% | [2] -13.6% | [3] 17.1% | [4] -13.6% | [5] 11.3% | [6] 27.1%

C/C(=N/O)c1ccc[cH-]1.[Fe+2].c1cc[cH-]c1
inactive: [1] 20.1% | [2] -5.3% | [3] 0.45% | [4] -0.8% | [5] -8.4% | [6] -11.5%

COc1cc(OC)c2nc3ccccc3c(NCCC[N+](C)(C)[O-])c2c1[N+](=O)[O-]
inactive: [1] 7.65% | [2] -33.6% | [3] -12.9% | [4] -22.2% | [5] -14.2% | [6] -17.8%

CN1CCC=C(C(C)(C)O)C1
inactive: [1] -3.55% | [2] -4.45% | [3] -15.7% | [4] 11.3% | [5] -0.6% | [6] 2.35%

CC(=O)Nc1ccc(O)c([N+](=O)[O-])c1
inactive: [1] 3.1% | [2] 3.3% | [3] 3.3% | [4] -36% | [5] -9.15% | [6] -11.4%

COc1cc(C(c2ccc3c(c2)OCO3)C2SCCCS2)cc(OC)c1OC (stereo unspecified)
inactive: [1] 25.2% | [2] 13.7% | [3] 21% | [4] 6.6% | [5] -12% | [6] 37.9%

COc1ccc(CCN=C(c2ccccc2)c2ccccc2)cc1OC
inactive: [1] 22.4% | [2] 10.2% | [3] 8.75% | [4] -27.4% | [5] 10.3% | [6] 12.7%

C/C(=N\N=P(c1ccccc1)(c1ccccc1)c1ccccc1)c1ccccc1
inactive: [1] 5.15% | [2] -6.5% | [3] 9.35% | [4] -1.4% | [5] 2.6% | [6] -14.3%

N#Cc1nc(CC(=O)c2ccncc2)c(CC(=O)c2ccncc2)nc1C#N
inactive: [1] 8% | [2] 11.9% | [3] 35.9% | [4] 13.5% | [5] -10.9% | [6] 53.1%

O=C(OC1CCCCC1)C(=O)OC1CCCCC1
inactive: [1] 3.3% | [2] -2.3% | [3] 1.35% | [4] -37.2% | [5] -5.45% | [6] 14%

Cc1nc2ccccc2nc1C1=C(O)c2ccccc2CC1=O
inactive: [1] 0.85% | [2] 8.6% | [3] 10.1% | [4] -71.2% | [5] -10.2% | [6] 1.35%

COC(=O)C12OCC34C(CC(C(C)=O)C(C)(CC(=O)O)C3C(O)C1O)OC(=O)C(OC(=O)/C=C(\C)C(C)C)C24 (stereo unspecified)
inactive: [1] 10% | [2] 21.3% | [3] 0.15% | [4] 9% | [5] 7.6% | [6] 6.95%

O=C1Cc2ccccc2CN1
inactive: [1] -6.95% | [2] 13.3% | [3] -3.5% | [4] 19.6% | [5] 2.15% | [6] 32.3%

C=C(C)COc1ccc2c(c1)CCC1C2CCC2(C)C1CCC2(C)O (stereo unspecified)
inactive: [1] 21% | [2] 0.45% | [3] 3.75% | [4] 17.6% | [5] -0.9% | [6] 6.6%

COC(=O)c1nnn(-c2c(C)cccc2C(C)C)c1C(=O)c1ccccc1
inactive: [1] 6% | [2] -2.45% | [3] -2.15% | [4] -7.6% | [5] -23.8% | [6] 24.1%

O=P(O)(O)c1ccccc1Br
inactive: [1] -13.1% | [2] -17.2% | [3] 4.85% | [4] -15.8% | [5] 2.3% | [6] 3.2%

CCCNC(=S)N/N=C/c1cccc(C)n1
inactive: [1] -23.3% | [2] -26.1% | [3] 2.15% | [4] 15.2% | [5] 24.2% | [6] -12%

N#CCCN(CCC#N)c1ccc(/C=C2\N=C(c3cc([N+](=O)[O-])ccc3Cl)OC2=O)cc1
inactive: [1] -8.15% | [2] 13.9% | [3] -16.4% | [4] 25% | [5] 4.85% | [6] -7.15%

CCc1cccc(C)c1NC(=O)CC1C(=O)Nc2ccccc2S1=O (stereo unspecified)
inactive: [1] -6.1% | [2] -0.9% | [3] 13.2% | [4] -63.7% | [5] 9.85% | [6] 27.4%

CCC(O)CN(C)C (stereo unspecified)
inactive: [1] 8% | [2] -4.6% | [3] 6.65% | [4] -13.4% | [5] 0.85% | [6] 3.45%

Nc1cccc(CNC(=O)COc2ccc(Cl)c(Cl)c2)c1
active: [1] 84.7% | [3] 89.7% | [4] 77.2% | [5] 79.8% | [6] 82.8%
inactive: [2] 68.9%

CC1(C)CC2C(C1=O)C1(C)CCCC2(C)C1=O (stereo unspecified)
inactive: [1] -11.8% | [2] -7.1% | [3] -26.6% | [4] -14.8% | [5] 3% | [6] -46.5%

O=C(O)c1oc2cccc3c2c1CCC3
inactive: [1] -3.6% | [2] 1.3% | [3] 5.4% | [4] -10.3% | [5] -1.35% | [6] -4.2%

Cc1cc(Nc2ccc(O)cc2)nc(Nc2ccc(O)cc2)n1
inactive: [1] -8.25% | [2] -18.4% | [3] -35.3% | [4] -34% | [5] 10.9% | [6] -2.3%

CCCCCCCCCCCCCCCCCC(=O)OCCCC
inactive: [1] 6.35% | [2] -9.9% | [3] -20.1% | [4] -20.4% | [5] 0.2% | [6] -22%

CCN(CC)c1nc(Cl)nc(C(N)=O)c1N
inactive: [1] 4.85% | [2] -8.25% | [3] -10.4% | [4] -16.1% | [5] -1.2% | [6] -10.4%

CC(=O)Nc1ccc(N=NN(C)c2ccccc2)cc1
inactive: [1] 29.4% | [2] 36% | [3] 47.1% | [4] 5.45% | [5] 19.8% | [6] 44.4%

CC(C)(C)c1[nH]ncc1CCC(=O)Nc1ccc(Cl)cc1Cl
inactive: [1] -0.6% | [2] -1.95% | [3] -5.85% | [4] 1.1% | [5] -16.1% | [6] 4.05%

OC[C@@H](O)[C@H]1NC[C@@H](O)[C@H]1O
inactive: [1] -45.1% | [2] -57.1% | [3] -50.1% | [4] 7.7% | [5] -26.1% | [6] -17.9%

COc1ccc2c(CCNC(C)=O)c(C(C)=O)[nH]c2c1
inactive: [1] -9.65% | [2] -3.25% | [3] 12.4% | [4] 15.5% | [5] -12.3% | [6] 36.1%

C1CNCCNCCN1
inactive: [1] 7.65% | [2] -1.05% | [3] 10.1% | [4] 21.1% | [5] 25.5% | [6] -4.3%

[N-]=[N+]=NC1=NNC2(C(=O)N1)c1ccccc1-c1ccccc12
inactive: [1] -6.35% | [2] -17.5% | [3] -22.9% | [4] -5.75% | [5] -30.1% | [6] -18.6%

Reference: PubChem BioAssay (NCI)
